# Inconclusive results are not listed. Active and inactive are the calls of the source. The calls were made as follows: active = hit-call score of the fitted dose curve at least 0.9, where 1 is the maximum; inconclusive = response in the unintended direction; inactive = score below 0.9.
# What was measured:
# [1] = biological target: human Retinoic Acid Receptor beta (RARb), RARB (gene 5915) (UniProt P10826); assay: ATG_RARb_TRANS: Attagene TRANS-FACTORIAL HepG2 Assay for human Retinoic Acid Receptor beta (AID 2283004)
# Procedure, shortened: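 Fluorescent capillary-electrophoresis detection of GAL4-UAS reporter mRNA defines the endpoint, with induction over DMSO-treated wells scored as activity. Transiently transfected human hepatoma HepG2 cells expressing exogenous NR–Gal4 proteins are exposed to test chemicals for 24 h.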
# [2] = biological target: Retinoic acid receptor alpha (Homo sapiens) (UniProt P10276); assay: ATG_RARa_TRANS: Attagene TRANS-FACTORIAL HepG2 Assay for human Retinoic Acid Receptor alpha (RARa) (AID 2283005)
# Procedure, shortened: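 HepG2 transiently transfected with multiplex GAL4-UAS reporter units including a human RARa–GAL4 chimera; 24 h compound exposure. Reporter mRNA quantified by RT-PCR, 6-FAM labeling and capillary electrophoresis; gain of signal versus DMSO.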
# [3] = biological target: Peroxisome proliferator-activated receptor gamma (Homo sapiens) (UniProt P37231); assay: ATG_PPARg_TRANS: Attagene TRANS-FACTORIAL HepG2 Assay for human Peroxisome Proliferator-activated Receptor-gamma (PPARg) (AID 2283007)
# Procedure, shortened: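 Transient transfection of HepG2 with GAL4-UAS-driven reporter units; chemical dosing 24 h; total RNA → oligo(dT) RT → PCR with reporter primers → 6-FAM primer extension → HpaI digest 2 h 37 C → capillary electrophoresis. Positive direction vs DMSO.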
# [4] = biological target: human Retinoic Acid Receptor gamma (RARg), RARG (gene 5916) (UniProt P13631); assay: ATG_RARg_TRANS: Attagene TRANS-FACTORIAL HepG2 Assay for human Retinoic Acid Receptor gamma (RARg) (AID 2283009)
# Procedure, shortened: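 Gain-of-signal relative to DMSO is reported from fluorescent capillary electrophoresis of RT-PCR reporter products. These came from HepG2 cells expressing transfected RARg-GAL4 chimeras with UAS reporters, harvested 24 h after dosing.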
# [5] = biological target: Nuclear receptor subfamily 1 group I member 2 (Homo sapiens) (UniProt O75469); assay: ATG_PXR_TRANS: Attagene TRANS-FACTORIAL HepG2 Assay for human Pregnane X Receptor (PXR) (AID 2283008)
# Procedure, shortened: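 Transactivation by exogenous PXR–GAL4 fusion measured as reporter transcript induction after 24 h compound treatment of transfected human HepG2 cells. Read-out via RT-PCR and capillary electrophoresis of labelled fragments, fitted upward relative to DMSO.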
# [6] = biological target: Retinoic acid receptor RXR-alpha (Homo sapiens) (UniProt P19793); assay: ATG_RXRa_TRANS: Attagene TRANS-FACTORIAL HepG2 Assay for human Retinoid X Receptor alpha (RXRa) (AID 2283012)
# Procedure, shortened: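 Chimeric NR-GAL4 trans-activation in HepG2, 24 h treatment; reporter transcripts quantified by fluorescence on capillary electrophoresis, analysed for upward change from DMSO.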
# [7] = biological target: human RAR-related Orphan Receptor gamma (RORg), RORC (gene 6097) (UniProt P51449); assay: ATG_RORg_TRANS: Attagene TRANS-FACTORIAL HepG2 Assay for human RAR-related Orphan Receptor gamma (RORg) (AID 2283011)
# Procedure, shortened: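 Chimeric RORg-Gal4 transactivation in transfected HepG2; 24 h exposure; RT-PCR/capillary electrophoresis readout of reporter mRNA, DMSO baseline.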
# [8] = biological target: human RAR-related Orphan Receptor beta (RORb), RORB (gene 6096) (UniProt Q92753); assay: ATG_RORb_TRANS: Attagene TRANS-FACTORIAL HepG2 Assay for human RAR-related Orphan Receptor beta (RORb) (AID 2283010)
# Procedure, shortened: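 Multiplexed transcription-factor reporter assay: HepG2 cells transiently carrying NR-Gal4/GAL4-UAS constructs, 24 h treatment, mRNA quantified by RT-PCR plus capillary electrophoresis fluorescence; activity scored as induction over DMSO.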
# Chain of Peroxisome proliferator-activated receptor gamma (Homo sapiens) (P37231 whole entry, looked up, the tested form may be a part): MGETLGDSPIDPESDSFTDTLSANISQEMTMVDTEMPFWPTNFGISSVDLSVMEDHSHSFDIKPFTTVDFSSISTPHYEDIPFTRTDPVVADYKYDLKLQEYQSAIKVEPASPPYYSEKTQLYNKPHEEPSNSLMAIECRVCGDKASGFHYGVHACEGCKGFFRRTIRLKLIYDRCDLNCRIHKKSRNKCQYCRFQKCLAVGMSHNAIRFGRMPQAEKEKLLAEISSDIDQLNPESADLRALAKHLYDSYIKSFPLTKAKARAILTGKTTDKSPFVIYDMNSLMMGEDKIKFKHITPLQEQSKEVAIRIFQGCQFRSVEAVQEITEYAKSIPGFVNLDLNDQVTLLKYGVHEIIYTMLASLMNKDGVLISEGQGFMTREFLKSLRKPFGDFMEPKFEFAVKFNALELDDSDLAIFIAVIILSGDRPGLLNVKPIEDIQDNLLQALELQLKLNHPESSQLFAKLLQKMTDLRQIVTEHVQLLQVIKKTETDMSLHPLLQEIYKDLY
# Chain of human Retinoic Acid Receptor beta (RARb), RARB (gene 5915) (P10826 whole entry, looked up, the tested form may be a part): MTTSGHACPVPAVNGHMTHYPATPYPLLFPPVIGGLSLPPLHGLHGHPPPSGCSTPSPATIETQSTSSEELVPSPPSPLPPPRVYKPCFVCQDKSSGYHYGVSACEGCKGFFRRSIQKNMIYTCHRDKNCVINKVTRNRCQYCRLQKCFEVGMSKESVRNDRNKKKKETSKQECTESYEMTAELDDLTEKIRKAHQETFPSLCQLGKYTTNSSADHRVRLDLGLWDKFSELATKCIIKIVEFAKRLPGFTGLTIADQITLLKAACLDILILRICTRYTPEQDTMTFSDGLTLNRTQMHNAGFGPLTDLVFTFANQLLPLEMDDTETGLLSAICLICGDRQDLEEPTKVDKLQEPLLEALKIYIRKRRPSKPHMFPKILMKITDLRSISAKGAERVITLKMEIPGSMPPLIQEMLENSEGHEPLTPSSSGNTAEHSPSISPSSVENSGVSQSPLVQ
# Chain of Retinoic acid receptor alpha (Homo sapiens) (P10276 whole entry, looked up, the tested form may be a part): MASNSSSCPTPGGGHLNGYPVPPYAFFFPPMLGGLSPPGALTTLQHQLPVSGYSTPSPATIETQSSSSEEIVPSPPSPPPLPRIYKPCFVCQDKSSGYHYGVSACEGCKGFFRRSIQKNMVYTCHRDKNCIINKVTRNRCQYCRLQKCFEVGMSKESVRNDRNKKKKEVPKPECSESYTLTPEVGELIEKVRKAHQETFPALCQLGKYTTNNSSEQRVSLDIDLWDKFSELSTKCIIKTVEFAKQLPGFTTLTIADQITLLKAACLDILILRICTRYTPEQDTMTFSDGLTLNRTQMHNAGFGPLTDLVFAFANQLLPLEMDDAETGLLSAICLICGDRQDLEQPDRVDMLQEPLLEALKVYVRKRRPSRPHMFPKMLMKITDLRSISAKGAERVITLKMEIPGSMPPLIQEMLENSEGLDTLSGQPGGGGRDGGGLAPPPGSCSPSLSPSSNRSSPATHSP
# Chain of human RAR-related Orphan Receptor gamma (RORg), RORC (gene 6097) (P51449 whole entry, looked up, the tested form may be a part): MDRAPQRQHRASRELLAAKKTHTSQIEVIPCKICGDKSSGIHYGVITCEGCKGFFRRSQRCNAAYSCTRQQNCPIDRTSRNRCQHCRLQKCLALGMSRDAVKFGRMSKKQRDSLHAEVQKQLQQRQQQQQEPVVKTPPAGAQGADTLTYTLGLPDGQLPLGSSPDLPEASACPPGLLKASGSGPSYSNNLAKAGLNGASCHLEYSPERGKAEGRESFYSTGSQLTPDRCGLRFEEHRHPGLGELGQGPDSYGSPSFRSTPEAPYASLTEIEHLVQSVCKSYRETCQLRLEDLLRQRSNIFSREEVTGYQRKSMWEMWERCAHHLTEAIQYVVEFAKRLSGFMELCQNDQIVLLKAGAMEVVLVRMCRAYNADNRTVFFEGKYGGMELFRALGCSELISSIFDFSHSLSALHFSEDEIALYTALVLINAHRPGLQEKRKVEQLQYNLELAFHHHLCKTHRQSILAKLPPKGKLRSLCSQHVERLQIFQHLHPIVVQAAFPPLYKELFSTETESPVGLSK
# Chain of human Retinoic Acid Receptor gamma (RARg), RARG (gene 5916) (P13631 whole entry, looked up, the tested form may be a part): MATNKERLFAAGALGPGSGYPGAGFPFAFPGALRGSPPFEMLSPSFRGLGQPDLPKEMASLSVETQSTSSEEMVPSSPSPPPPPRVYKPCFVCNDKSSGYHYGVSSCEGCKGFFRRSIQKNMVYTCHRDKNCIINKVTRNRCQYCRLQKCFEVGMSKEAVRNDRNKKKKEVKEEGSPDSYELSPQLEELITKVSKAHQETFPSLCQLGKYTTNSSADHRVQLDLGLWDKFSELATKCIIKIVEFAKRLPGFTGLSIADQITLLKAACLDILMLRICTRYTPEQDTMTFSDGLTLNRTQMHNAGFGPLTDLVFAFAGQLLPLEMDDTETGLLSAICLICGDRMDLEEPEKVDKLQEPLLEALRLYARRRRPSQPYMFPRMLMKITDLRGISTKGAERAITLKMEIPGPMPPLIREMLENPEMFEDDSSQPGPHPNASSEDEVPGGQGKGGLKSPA
# Chain of Retinoic acid receptor RXR-alpha (Homo sapiens) (P19793 whole entry, looked up, the tested form may be a part): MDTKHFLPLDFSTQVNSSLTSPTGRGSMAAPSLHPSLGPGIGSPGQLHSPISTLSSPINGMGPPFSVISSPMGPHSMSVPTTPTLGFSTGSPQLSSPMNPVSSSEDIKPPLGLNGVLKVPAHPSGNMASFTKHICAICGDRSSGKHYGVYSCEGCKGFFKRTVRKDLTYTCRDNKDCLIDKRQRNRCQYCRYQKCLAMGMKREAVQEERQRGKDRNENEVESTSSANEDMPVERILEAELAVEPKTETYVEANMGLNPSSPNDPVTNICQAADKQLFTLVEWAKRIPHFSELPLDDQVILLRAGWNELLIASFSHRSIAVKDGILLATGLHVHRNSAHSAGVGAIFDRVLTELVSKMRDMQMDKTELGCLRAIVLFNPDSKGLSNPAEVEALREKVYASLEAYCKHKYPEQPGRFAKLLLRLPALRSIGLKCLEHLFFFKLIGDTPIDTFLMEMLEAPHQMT
# Chain of Nuclear receptor subfamily 1 group I member 2 (Homo sapiens) (O75469 whole entry, looked up, the tested form may be a part): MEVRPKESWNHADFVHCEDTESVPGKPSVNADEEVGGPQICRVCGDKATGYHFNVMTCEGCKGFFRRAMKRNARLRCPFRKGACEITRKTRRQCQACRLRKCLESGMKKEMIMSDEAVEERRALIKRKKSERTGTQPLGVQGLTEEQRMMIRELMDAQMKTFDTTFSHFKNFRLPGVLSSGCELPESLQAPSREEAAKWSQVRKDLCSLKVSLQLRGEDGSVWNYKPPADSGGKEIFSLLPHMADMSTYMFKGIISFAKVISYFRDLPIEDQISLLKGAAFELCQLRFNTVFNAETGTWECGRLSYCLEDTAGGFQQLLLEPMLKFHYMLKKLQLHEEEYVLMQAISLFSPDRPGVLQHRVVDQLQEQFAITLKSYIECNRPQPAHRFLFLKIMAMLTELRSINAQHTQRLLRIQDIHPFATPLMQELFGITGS
# Chain of human RAR-related Orphan Receptor beta (RORb), RORB (gene 6096) (Q92753 whole entry, looked up, the tested form may be a part): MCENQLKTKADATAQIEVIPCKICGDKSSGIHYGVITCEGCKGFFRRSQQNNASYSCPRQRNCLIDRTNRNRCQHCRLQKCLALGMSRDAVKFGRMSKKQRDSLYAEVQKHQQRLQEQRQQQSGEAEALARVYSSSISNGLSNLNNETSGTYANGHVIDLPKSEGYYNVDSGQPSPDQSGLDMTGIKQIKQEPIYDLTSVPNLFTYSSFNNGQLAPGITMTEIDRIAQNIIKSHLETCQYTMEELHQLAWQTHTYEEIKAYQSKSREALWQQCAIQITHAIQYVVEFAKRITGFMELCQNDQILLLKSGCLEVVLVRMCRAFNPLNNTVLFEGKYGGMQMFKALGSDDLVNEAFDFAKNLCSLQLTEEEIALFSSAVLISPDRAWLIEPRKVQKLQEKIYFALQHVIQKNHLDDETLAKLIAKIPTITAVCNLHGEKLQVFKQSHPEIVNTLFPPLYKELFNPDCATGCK
smiles,measurement,setting,value
CCCCCCCC[N+](C)(CCCCCCCC)CCCCCCCC,outcome,[1],inactive
same,outcome,[2],inactive
same,outcome,[3],inactive
same,outcome,[4],inactive
Cc1cc(C)c(C)c(O)c1,outcome,[1],inactive
same,outcome,[3],inactive
same,outcome,[5],inactive
same,outcome,[6],inactive
Nc1cccc(C(F)(F)F)c1,outcome,[1],inactive
same,outcome,[3],inactive
same,outcome,[7],inactive
Cc1cccc(C(=O)O)c1,outcome,[2],inactive
same,outcome,[3],inactive
same,outcome,[5],inactive
same,outcome,[4],inactive
same,outcome,[7],inactive
same,outcome,[6],inactive
CC(C)(Oc1ccc(C2CC2(Cl)Cl)cc1)C(=O)O (stereo not drawn),AC50,[3],30.6 µM (active)
same,outcome,[5],inactive
same,outcome,[4],inactive
same,outcome,[6],inactive
CC(C)c1ccc2cc(C(C)C)ccc2c1,outcome,[3],inactive
same,AC50,[5],7.42 µM (active)
same,outcome,[8],inactive
same,outcome,[6],inactive
COC(=O)C1=C(C)NC(C)=C(C(=O)OCC(C)C)C1c1ccccc1[N+](=O)[O-] (stereo not drawn),AC50,[3],6.19 µM (active)
O=S(=O)(O)c1ccccc1C=Cc1ccc(-c2ccc(C=Cc3ccccc3S(=O)(=O)O)cc2)cc1,outcome,[2],inactive
same,outcome,[3],inactive
same,outcome,[7],inactive
O=Cc1ccc(CO)o1,outcome,[2],inactive
Clc1nc2ccccc2s1,outcome,[3],inactive
same,outcome,[5],inactive
same,outcome,[4],inactive
same,outcome,[8],inactive
same,outcome,[6],inactive
Cc1cc(C)c(C(=O)O)c(C)c1,outcome,[3],inactive
same,outcome,[5],inactive
same,outcome,[8],inactive
same,outcome,[7],inactive
CCCC(=O)OCc1ccccc1,outcome,[2],inactive
same,outcome,[7],inactive
same,outcome,[6],inactive
CCCCCCC1(C)CCC(=O)O1 (stereo not drawn),outcome,[3],inactive
same,AC50,[5],33.2 µM (active)
Cc1cc(O)c(Cl)c(C)c1Cl,AC50,[3],21.9 µM (active)
same,AC50,[5],26.4 µM (active)
C=C(C)[C@@H]1CCC2=CCC[C@@H](C)[C@]2(C)C1,outcome,[3],inactive
same,AC50,[5],2.72 µM (active)
OCCN(CCO)c1ccccc1,outcome,[2],inactive
same,outcome,[3],inactive
same,outcome,[5],inactive
same,outcome,[6],inactive
Cn1c(=O)[nH]c2ncn(C)c2c1=O,outcome,[2],inactive
same,outcome,[5],inactive
same,outcome,[4],inactive
same,outcome,[8],inactive
CC1=NN(c2cc(S(=O)(=O)O)ccc2Cl)C(=O)C1N=Nc1ccccc1 (stereo not drawn),outcome,[3],inactive
same,outcome,[5],inactive
same,outcome,[4],inactive
same,outcome,[8],inactive
same,outcome,[7],inactive
same,outcome,[6],inactive
C1CN(SSN2CCOCC2)CCO1,outcome,[3],inactive
same,outcome,[5],inactive
CCCCOCCOC(=O)COc1nc(Cl)c(Cl)cc1Cl,AC50,[3],60.1 µM (active)
same,outcome,[5],inactive
CCN(CC)c1ccc(C(=O)c2ccccc2C(=O)O)c(O)c1,AC50,[3],30 µM (active)
same,AC50,[5],0.611 µM (active)
same,outcome,[7],inactive
O=C1OC(=O)c2cc(Oc3ccc4c(c3)C(=O)OC4=O)ccc21,outcome,[1],inactive
same,outcome,[7],inactive
same,outcome,[6],inactive
CCCCC/C=C\CCC=O,AC50,[3],53.6 µM (active)
same,outcome,[5],inactive
O=C(O)CCCCCCCCCC(=O)O,outcome,[3],inactive
same,outcome,[5],inactive
same,outcome,[8],inactive
same,outcome,[6],inactive

# — PubChem BioAssay (EPA / NIEHS)
